Shiga inhibitor: A qHTS for Small Molecule Inhibitors of Shiga Toxin; AID 2315, 2010; Vero cells, Shiga toxin protein synthesis inhibition reporter; inhibition, % at 38.7 µM; hit rate 9.2% among 290,000; in the data active = inhibition mostly above about 28%, no sharp cut-off; inactive = mostly below about 43%
Sm TGR block: qHTS Assay for the Inhibitors of Schistosoma Mansoni Peroxiredoxins | Schistosoma mansoni thioredoxin glutathione reductase (TGR), Q962Y6 | purified TGR, DTNB reduction, TNB absorbance 405 nm | Potency, µM (highest dose often 114 µM), actives largely listed as inhibitors | hit rate 3% among 360,000; also: nearly all actives have a fitted effect of over 60% in size
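First, TGR (20 nM dispensed) and NADPH were mixed with compound. Second, a 15 min room-temperature incubation followed. Third, further NADPH and then DTNB were added to start the reaction. Finally, TNB absorbance was monitored kinetically.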
LmPK inh: qHTS Assay for Inhibitors of Leishmania Mexicana Pyruvate Kinase (LmPK). hit rate 0.37% among 290,000. AID 1721, 2009. purified LmPK, Kinase-Glo ATP luminescence, 1 h. Potency, µM (top dose mostly 57.5 µM), usual class: inhibitors
Target sequence (Q27686 whole entry, looked up): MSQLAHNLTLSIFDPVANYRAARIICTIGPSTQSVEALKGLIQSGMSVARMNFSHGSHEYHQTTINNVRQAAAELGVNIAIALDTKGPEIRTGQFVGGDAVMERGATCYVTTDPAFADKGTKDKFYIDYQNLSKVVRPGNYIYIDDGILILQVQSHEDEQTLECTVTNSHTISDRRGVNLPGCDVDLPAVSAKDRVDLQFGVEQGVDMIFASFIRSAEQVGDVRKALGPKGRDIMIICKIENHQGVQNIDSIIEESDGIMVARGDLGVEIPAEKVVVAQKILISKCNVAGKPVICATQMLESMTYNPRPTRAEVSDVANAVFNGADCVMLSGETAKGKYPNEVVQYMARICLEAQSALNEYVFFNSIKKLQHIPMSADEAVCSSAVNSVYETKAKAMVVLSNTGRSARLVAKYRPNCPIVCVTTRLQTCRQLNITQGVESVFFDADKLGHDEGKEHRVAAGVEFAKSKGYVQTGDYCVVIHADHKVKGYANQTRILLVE
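Purified LmPK (0.1 nM) with 0.5 mM PEP and 0.1 mM ADP in imidazole buffer pH 7.2 with MgCl2/KCl, 1 h at room temperature. ATP formed was read by luciferase luminescence and normalized to no-enzyme and uninhibited controls.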
Tb PYK inh: qHTS of Trypanosoma Brucei Inhibitors | Potency, µM (series often up to 76.8 µM), hits mostly inhibitors | AID 624173, 2012 | pyruvate kinase (Trypanosoma brucei), Q57TT1 | TbPYK enzyme, Kinase-Glo Plus ATP luminescence, 45 min | hit rate 0.12% among 410,000; also: nearly all actives have a fitted effect of over 50% in size
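Activity of T. brucei pyruvate kinase was followed by Kinase-Glo Plus luminescence after the enzyme reacted 45 min at room temperature with 130 uM ADP (final) and substrate. Test compounds were added before ADP at multiple concentrations.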
FBPA Giardia inh: qHTS Assay for Inhibitors of Fructose-1,6-bisphosphate Aldolase from Giardia Lamblia. hit rate 0.71% among 290,000. Potency, µM (doses to about 59.6 µM), most hits filed as inhibitors. AID 2451, 2010. purified Giardia FBPA. A8B2U2; also: nearly all actives have a fitted effect of over 55% in size
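Giardia FBPA (40 nM reagent) was preincubated 10 min at RT with compound (up to 57.5 uM final), then substrate plus GAPDH/TPI/NAD/arsenate coupling system with diaphorase/resazurin was added; resorufin fluorescence (525/598 nm) was read after 20 min.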
Cycloheximide cs: Cycloheximide Counterscreen for Small Molecule Inhibitors of Shiga Toxin; AID 2314, 2010; hit rate 12% among 300,000; cell reporter, cycloheximide protein synthesis inhibition counterscreen; max response, %; in the data active = max response mostly above about 13%, no sharp cut-off; inactive = mostly below about 14%; also: read at 38.3 µM for the half of the compounds with a filed dose
Hits are given with their value; 0 = inactive; ? = inconclusive; - = not tested or not shown; [ ] = dose if it differs, or a comment. The sample as a whole holds a higher share of hits than the screen did. Unless noted, calls follow the shape of the dose curve; as a rule, active = well fitted curve in the direction sought with a large enough effect; inconclusive = small, poorly fitted or top-dose-only effect, or another doubt; inactive = no such curve, though single readings can be large; an effect the other way counts as inactive or inconclusive.

SMILES	Shiga inhibitor	Sm TGR block	LmPK inh	Tb PYK inh	FBPA Giardia inh	Cycloheximide cs
Cc1[nH]n(-c2cccc(Cl)c2)c(=O)c1C=NC12CN3CN(CN(C3)C1)C2	0	0	0	0	0	0
Cc1c(C(=O)NCc2ccc(Cl)cc2)sc2nc3n(c(=O)c12)CCCCC3	-	35.5µM	-	?	-	-
CCOC(=O)c1c(C)oc2c1c(C=NCCO)c(O)c1ccccc12	0	40µM	0	0	2µM	28
CCOc1ccc(NC(=O)C(C)Sc2nc3ncccc3o2)cc1 (stereo not drawn)	-	0	-	0	-	-
CN1CCC(=O)N([C@H](CO)c2ccccc2)CC1	0	0	0	0	0	18
COc1ccc(C(=O)OCC(=O)N2CCCC2=O)c(OC)c1	75	0	0	0	0	33
COc1ccccc1NC(=O)COc1ccccc1	0	0	0	0	0	16.6
COc1ccc(CCC(=O)NCC2CCCCC2)cc1OC	0	0	0	0	0	0
O=C(NCc1ccco1)c1ccc(N2CCCCC2)c([N+](=O)[O-])c1	41.4	0	0	0	0	20.1
C=CCN=c1scc(-c2ccc(F)cc2)n1/N=C/c1ccccn1	90	0	0	0	0	19
CN1CCCN(S(=O)(=O)c2ccc3ccccc3c2)CC1	0	44.7µM	0	0	0	0
O=C(COC(=O)c1ccco1)NCc1ccc(Cl)cc1Cl	-	-	-	0	-	-
O=C(O)CCn1c(SCc2ccccc2)nc2ccccc21	23	0	0	0	0	0
O=C(Cc1cccs1)NCc1ccccc1F	52	0	0	0	0	18
CC1(C)Cc2noc(N)c2C(C)(C)N1O	0	2.8µM	0	0	0	0
CCOC(=O)c1[nH]c(CSc2nnc(-c3ccc(OC)cc3)o2)c(C(=O)OCC)c1C	0	0	0	0	0	0
COc1ccc(C(=O)N2CCCC(C)(C(=O)NS(=O)(=O)C3CC3)C2)cc1 (stereo not drawn)	-	-	-	0	-	-
O=c1c(-c2ccc(F)cc2)nc2cncnc2n1C1CC1	-	-	-	0	0	-
CC(=O)c1cccc(NC(=S)NC(=O)c2ccccc2C)c1	0	0	0	0	0	0
O=C(N/N=C/c1ccc2c(c1)OCO2)c1ccc(COc2cccc3cccnc23)cc1	81.9	0	0	0	0	35.7
O=c1cnnc(N/N=C/c2ccc3c(c2)OCO3)[nH]1	0	0	0	0	0	0
COc1ccccc1N1CCN(C(=O)/C=C/c2ccco2)CC1	37	50µM	0	0	0	28
CC1(C)C(=O)CC[C@@]2(C)C1CC(O)[C@@]1(C)C3=CC(=O)OC(c4ccoc4)[C@]3(C)CCC21 (stereo partly drawn)	-	-	-	-	0	-
COc1ccc(N2C(=O)NC(=O)/C(=C\c3ccccc3[N+](=O)[O-])C2=O)cc1	0	16µM	0	?	0	0
Fc1ccc(NC(=S)Nc2ccc3nccnc3c2)cc1	0	-	0	0	?	38
SMILES	Shiga inhibitor	Sm TGR block	LmPK inh	Tb PYK inh	FBPA Giardia inh	Cycloheximide cs
N#C/C(=C/c1ccccc1)c1nn(CCO)c(N)c1C#N	27	0	0	0	0	27
COc1ccc(CCN(C)C(=O)CN2C(=O)NC3(CCCc4ccccc43)C2=O)cc1OC (stereo not drawn)	-	0	-	0	-	-
COc1cccc(C(=O)Nc2cccc(OCc3cc(=O)n4c5c(sc4n3)CCCC5)c2)c1	-	0	-	0	-	-
NNc1ccc(Cl)c(C(=O)O)c1	96	0	0	0	0	36
CC(/C=N/NC(=O)c1cc(-c2cccn2C)n[nH]1)=C\c1ccccc1	0	?	0	0	0	0
CC1(C)CC(=O)C(N=Nc2ccc(F)cc2)=C(O)C1	0	0	0	0	0	0
O=C(Nc1ccc2c(c1)CCC2)Nc1ccc(F)cc1F	74	0	0	0	-	67
CCOc1ccc(C2=NNC(c3cccs3)=Nc3ccc(OCC)cc32)cc1	29.7	0	0	-	0	0
CN(C)c1ccc(C(=O)N/N=C/c2ccccn2)cc1	75	0	0	0	0	58
Cc1cc(C)c(/C=C/c2onc(C)c2S(=O)(=O)N2CCC(C(=O)Nc3ccc(Cl)c(C(F)(F)F)c3)CC2)c(C)c1	-	0	-	0	-	-
COC(=O)/C=C/c1ccc(-n2ccnc2)cc1	38	0	0	0	0	40
Cc1ccccc1C(=O)Nc1ccc(Br)c(C)n1	80.6	0	0	0	0	48.9
O=c1[nH]c2ccccc2c(O)c1SCCO	0	0	0	0	?	0
O=C(NCc1ccco1)c1cc2ccc(O)cc2oc1=O	0	?	14µM	?	0	0
O=C(NCC1CCCO1)c1cc2c(s1)CS(=O)(=O)C2 (stereo not drawn)	0	0	0	0	0	0
COc1ccc(C(=O)Nc2ccccc2C(=O)NC2CC2)c(OC)c1OC	-	-	-	0	-	-
Cc1cccc(CNC(=O)Cn2nc(C)n3c(cc4cc(F)ccc43)c2=O)c1	-	0	-	0	-	-
COc1cc(/C=N/Nc2nncn2/N=C/c2ccc(O)c(OC)c2)ccc1O	48.4	0	14.1µM	?	?	12.8
O=c1c2cc(Br)ccc2[nH]c(=S)n1Cc1ccccc1	0	0	0	0	0	0
Cc1onc(-c2c(F)cccc2Cl)c1C(=O)OCC(=O)Nc1cccc(S(=O)(=O)N(C)C)c1	-	-	-	0	-	-
CC1(C)CC(=O)c2sc(NC(=O)c3ccc4ncsc4c3)nc2C1	62.2	0	0	?	0	23.9
COc1ccc(/C=N\Nc2ccccn2)c(OC)c1	0	0	0	0	0	39
COc1ccc(-n2c(-c3cc(-c4ccccc4)sc3N)n[nH]c2=S)cc1	0	0	0	0	0	0
COc1ccc2nc(NC(=O)C3CCCN(S(=O)(=O)c4c(C)noc4C)C3)sc2c1 (stereo not drawn)	0	0	0	0	0	0
COC(=O)c1ccc(NC(=O)C2(S(=O)(=O)c3ccc(C)cc3)CC2)cc1	-	0	-	0	-	-
COc1ccc(NC(=O)CN2c3cccc4cccc(c34)S2(=O)=O)c(OC)c1	0	0	0	0	0	14.0
C=CCn1c(C)cc(C(=O)COC(=O)c2ccc3c(c2)NC(=O)CS3)c1C	39	0	0	0	0	18
CC(=O)Oc1c(C)cc(O)c2ccccc12	0	40µM	0	-	?	0
O=C(Nc1nc2ccccc2[nH]1)c1ccccc1OC(F)F	0	0	?	0	0	0
CCCCNC(=O)C1(C)CCCCN1C(=O)c1ccc(F)c(C)c1 (stereo not drawn)	-	-	-	0	-	-

Bioassay records as filed in PubChem BioAssay.
